From PMC4336329 (PLoS ONE, 2015)
Out of some 310,000 compounds screened, about 14,000 (4.5%) showed an effect of 50% or more. The effect is printed as a negative number. What follows is part of a selection rich in strong results, with near analogues and random picks from the rest.

Target: human ether-à-go-go-related gene (hERG) potassium channel (human, UniProt Q12809)
Assay: primary screen, population patch clamp on CHO cells stably expressing hERG; higher = less effect of the substance
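Note: peak tail current of the secondary pulse compared with the same well before compound.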

human ether-à-go-go-related gene (hERG) potassium channel, sequence (Q12809 whole entry, looked up): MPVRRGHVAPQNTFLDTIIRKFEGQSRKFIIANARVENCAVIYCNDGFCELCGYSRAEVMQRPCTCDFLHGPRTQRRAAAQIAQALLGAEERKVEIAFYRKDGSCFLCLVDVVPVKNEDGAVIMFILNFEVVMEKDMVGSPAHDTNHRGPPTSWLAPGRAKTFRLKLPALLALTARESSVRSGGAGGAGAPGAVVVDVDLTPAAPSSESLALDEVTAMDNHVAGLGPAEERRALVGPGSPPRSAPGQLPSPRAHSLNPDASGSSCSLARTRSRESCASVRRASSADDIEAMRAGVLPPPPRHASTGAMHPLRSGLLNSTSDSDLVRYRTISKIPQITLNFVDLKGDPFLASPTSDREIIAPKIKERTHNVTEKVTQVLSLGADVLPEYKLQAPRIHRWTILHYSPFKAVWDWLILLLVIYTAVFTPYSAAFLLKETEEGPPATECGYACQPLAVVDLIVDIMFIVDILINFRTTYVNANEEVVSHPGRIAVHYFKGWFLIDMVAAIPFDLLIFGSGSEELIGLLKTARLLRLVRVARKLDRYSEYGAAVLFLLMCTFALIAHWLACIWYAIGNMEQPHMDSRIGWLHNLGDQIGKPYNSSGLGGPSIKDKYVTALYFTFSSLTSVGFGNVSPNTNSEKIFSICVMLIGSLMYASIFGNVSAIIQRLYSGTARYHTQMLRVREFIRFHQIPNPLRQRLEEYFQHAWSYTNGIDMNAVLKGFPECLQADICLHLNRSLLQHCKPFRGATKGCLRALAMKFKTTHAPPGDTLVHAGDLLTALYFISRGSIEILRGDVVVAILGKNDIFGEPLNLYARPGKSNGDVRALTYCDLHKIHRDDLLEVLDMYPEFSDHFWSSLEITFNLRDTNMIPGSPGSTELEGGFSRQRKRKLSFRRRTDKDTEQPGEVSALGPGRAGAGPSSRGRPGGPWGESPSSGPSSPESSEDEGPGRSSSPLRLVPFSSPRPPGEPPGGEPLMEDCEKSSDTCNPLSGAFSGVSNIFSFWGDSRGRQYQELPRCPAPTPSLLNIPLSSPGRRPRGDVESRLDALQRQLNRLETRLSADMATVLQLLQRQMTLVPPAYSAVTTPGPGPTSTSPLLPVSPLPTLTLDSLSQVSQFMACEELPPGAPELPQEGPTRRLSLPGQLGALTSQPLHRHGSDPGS

Structure (SMILES)	hERG current change (%, negative = inhibition) at 10uM [%]
O=C(C1CC(=O)N(c2ccc(F)cc2)C1)N1CCN(c2ccc(F)cc2)CC1 (centres unmarked)	-73.1
Cc1cc(N2CCN(C)CC2)n2nc(-c3ccc(Cl)cc3)nc2n1	-77.3
Cc1nc(CNC(=O)CC2C(=O)NCCN2Cc2ccc(F)cc2)cs1 (centres unmarked)	11.9
Cc1cc(C)nc(NNS(=O)(=O)c2ccc(F)c(Cl)c2)n1	0.38
Cn1c(OCc2cccnc2)nc2c1c(=O)n(Cc1ccccc1)c(=O)n2C	-56.1
CCOC(=O)CSc1nc(NCc2ccco2)c2ccccc2n1	-56.1
C[N+]1(CC(=O)NNc2c3ccccc3nc3ccccc23)CCOCC1.[Br-]	3.64
Cc1sc2nc(SCc3nc4ccccc4[nH]3)n(Cc3ccco3)c(=O)c2c1C	-9.15
Cc1ccc(-n2nc3c(=O)n(C(C)C(=O)NCc4ccc(Cl)cc4)nc(C)c3c2C)cc1 (centres unmarked)	-63.5
CC(C)(O)C#Cc1ccc(CN2CCC(n3nccc3NC(=O)C3CC3)CC2)cc1	-19
CC(C)(C)OC(=O)NCCc1nnc(SCC(=O)Nc2cccc(Cl)c2)o1	6.91
O=[N+]([O-])c1ccc(S(=O)(=O)Nc2ccc(-c3ccc(N4CCOCC4)nn3)cc2)cc1	-7.79
CCOC(=O)C1CCCN(CCC(=O)Nc2ccc(Br)cc2)C1.Cl (centres unmarked)	-66.7
CCOc1ccc(-n2nnnc2-c2nc3ccccc3s2)cc1	11.9
O=C(NCCC1=CCCCC1)C1CCCN(S(=O)(=O)c2ccccc2)C1 (centres unmarked)	6.97
Cc1ccc(S(=O)(=O)N2CCC(n3nnc4cc(C)ccc43)CC2)cc1	-28.9
CCc1nnc(NC(=O)CSc2nnc(CNc3ccc(OC)cc3)n2CC)s1	13.1
Cc1ccc(/C=N/NC(=O)c2cc(C)oc2C)cc1	4.58
CCS(=O)(=O)N1CCN(C2Cc3ccccc3C2)CC1.O=C(O)C(=O)O	3.3
Cc1nn(-c2ccccc2)c(Cl)c1/C=N/NC(=O)c1ccccc1F	14.6
O=C1CSC(c2ccc([N+](=O)[O-])cc2)N1C1CCCCC1 (centres unmarked)	-47.4

Structure (SMILES)	hERG current change (%, negative = inhibition) at 10uM [%]
CCN(Cc1ccc(OC)c(COC)c1)CC1CCCN(CCc2cccc(OC)c2)C1 (centres unmarked)	-26.3
C/C(=C\c1ccccc1)C(=O)N1CCN(Cc2ccc3c(c2)OCO3)CC1	-51.6
O=C(CSc1nnc(NC(=O)C2CC2)s1)NCc1ccco1	-4.21
O=C(Nc1ccc(N2CCN(C(=O)c3ccc(Cl)cc3)CC2)cc1)c1ccc(Br)o1	-75.3
O=C(Cc1c(F)cccc1Cl)NC1CCN(Cc2ccccc2)CC1	-0.715
CC(C)N(C(=O)COC(=O)CNC(=O)c1ccc(Br)cc1)c1ccccc1	-15.5
COc1ccc(CNC(=O)CCCOc2cc(=O)n(C)c3ccccc23)cc1	-19.2
CC1CC(C)CN(CC(=O)N2CCCc3c2c(=O)oc2ccc(OCc4ccccc4)cc32)C1 (centres unmarked)	-4.71
COc1ccccc1-c1nc(C(=O)NCC2CCCO2)cc2c1[nH]c1ccccc12 (centres unmarked)	-29
O=C(CCCc1ccccc1)Nc1ccnn1C1CCN(Cc2ccccn2)CC1	-15.2
Cc1ccc2nc(-c3ccccc3)cc(C(=O)N(C)CC(=O)Nc3ccccc3Br)c2c1	-11
Cc1cc(C)c(NC(=S)NC(=O)c2c(Cl)c(C)nn2C)c([N+](=O)[O-])c1	12.2
Cc1ccc(C)c(NC(=S)N2CCN(Cc3ccccc3)CC2)c1	11.2
O=C(NCCCn1ccnc1)c1nn2c(C(F)(F)F)cc(-c3ccc(Br)cc3)nc2c1Cl	-65.7
CCN(CC)CCOC(=O)CCc1cccc2ccccc12.O=C(O)C(=O)O	-42.6
CCOC(=O)Cc1csc(NC(=S)NC(=O)c2ccc([N+](=O)[O-])cc2)n1	13.8
O=C(NC1CCCCC1)c1ccc(COc2ccccc2)o1	2.32
COc1ccc(-c2csc(N(CCCN(C)C)C(=O)c3ccccc3Cl)n2)cc1.Cl	-67.3
O=C(CN1CCN(C(=O)c2ccco2)CC1)Nc1ccccc1	-13.9
Cc1cccc(C)c1NC(=O)CNC(=O)CN1C(=O)NC2(CCc3ccccc32)C1=O (centres unmarked)	1.69
COc1cccc(CNC(=O)COc2ccc(C(=O)c3ccccc3)cc2)c1	-11.7

Structure (SMILES)	hERG current change (%, negative = inhibition) at 10uM [%]
COc1ccc([N+](=O)[O-])cc1NC(=O)Nc1ccccc1	10.3
O=c1nc(-c2ccccc2)n(-c2ccccc2)[nH]1	1.69
CC(C)CCN1CCN(Cc2cccn2-c2ccccn2)CC1CCO (centres unmarked)	-75.5
N#Cc1ccccc1NC(=S)Nc1ccc(F)cc1	16.2
CCCc1cc(=O)oc2cc(C)cc(OCC(=O)NCc3ccncc3)c12	-69.5
c1cncc(CNc2ncnc3sccc23)c1	17.8
COc1ccc(-c2cn(Cc3ccc([N+](=O)[O-])cc3)nn2)cc1	-9.43
CCN(CC)CC#CCC(OC)(c1ccccc1)c1ccccc1.Cl	-32.5
CCOC(=O)C1CCCN(S(=O)(=O)c2ccc3c4c2CC(=O)N4CC(C)S3)C1 (centres unmarked)	-0.356
C=CCSc1nnc(NC(=O)c2cccc(S(=O)(=O)N3CCOCC3)c2)s1	-11.1
CC(C)CN(C(=O)CSc1nn(-c2ccc(Cl)cc2)c(=S)s1)C1CCS(=O)(=O)C1 (centres unmarked)	-20.1
Cn1c(CN2CCOCC2)nc2cc(NC(=O)c3ccccc3Cl)ccc21	-10.4
CC(=O)c1c(C)nc2ccccc2c1N	-10.1
COc1ccc(CN2CCc3c([nH]c4ccccc34)C2)cc1Br	-45.9
CCN(CC)Cc1c(C(=O)N/N=C/c2ccncc2)nnn1-c1nonc1N	-55.9
CC1=NN(C(C)C)C(=O)C1	8.62
COC(=O)c1sc2ccccc2c1NC(=O)c1ccc(S(=O)(=O)N2CCCCC2)cc1	11.2
O=S1(=O)N=C(N/N=C/c2ccco2)c2ccccc21	13.1
CC(=O)N1CCN(C(=O)CSc2cc(C)c(Br)cc2C)CC1	3.18
Cc1ccc(CN2CCC(CNS(=O)(=O)c3ccc(-c4ccc(=O)[nH]n4)s3)CC2)cc1	-60.6
O=C(N=Nc1c(O)[nH]c2ccccc12)c1ccc2c(c1)OCO2	6.09

Structure (SMILES)	hERG current change (%, negative = inhibition) at 10uM [%]
COC(=O)c1ccccc1NC(=O)CN1CCCCC1	9.99
CN(C)C(=O)c1ccc(NC(=O)c2cccc(S(=O)(=O)N3CCCc4ccccc43)c2)cc1	-8.06
CCn1c(SCc2nc(-c3ccc(OC)c(OC)c3)no2)nnc1-c1cccs1	-40.1
CCCCn1cnc2c(oc3nc4c(cc32)CCCC4)c1=O	-55.5
O=C(C(Cc1ccccc1)n1cccc1)N1CCN(C2CCCCC2)CC1 (centres unmarked)	-56.6
CCOC(=O)c1nc(NCc2cccc(OC)c2)c2ccccc2n1	-13.5
CCOC(=O)N1CCC(NC(=O)c2cccn3c(=O)c4cc(Br)ccc4nc23)CC1	3.69
O=C(CSc1nnc2ccc(-c3cccnc3)nn12)Nc1ccccc1	-50.6
Cc1nc2cc(NCc3nc4ccccc4n3Cc3ccccc3)ccc2n1C	-82
CN(CC(=O)N1CCc2[nH]c3ccc(F)cc3c2C1)CC1OCCO1	5.81
COc1cccc(C(=O)NCC(C)(C)SCc2ccc(F)cc2)c1	-28.2
Cc1ccc(OCC(=O)Nc2ccc(C(=O)O)cc2NC(=O)COc2ccc(C)c(C)c2)cc1C	6.5
Cc1ccc(SCc2nc(-c3ccccc3)no2)cc1	2.3
CCN(C(=O)Cn1c(=O)oc2ccccc21)c1cccc(C)c1	6.38
O=C(NCC(c1cccnc1)N1CCN(c2ccccc2)CC1)c1ccc2c(c1)OCO2 (centres unmarked)	-26.5
CCOC(=O)C1C(c2ccc(Cl)cc2)NC(=S)NC1(O)C(F)(F)F (centres unmarked)	16.7
CCC(=NCc1ccccc1)C1=C(O)C(C(=O)OC)C(C)(C)CC1=O (centres unmarked)	-17
Cc1cc(C)n(CC(=O)NNC(=O)c2ccc(NC(=O)CC#N)cc2)n1	5.56
Fc1ccccc1CN(CCN1CCOCC1)C(=S)Nc1ccccc1Cl	-6.77
CCN(CC)C(=O)Oc1cc2c(-c3cc4cccc(OC)c4o3)cc(=O)oc2cc1C	9.85
